# Measured potencies and affinities stand elsewhere. Active and inactive are the calls of the source. The rule behind the calls is not given here.
# Test: HepG2 cell cytotoxicity, dose response, cytotoxicity control, plate reader, cherry-pick, antagonist series (AID 743416);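 note: 0% = neutral control wells and -100% = positive control wells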
# Conditions: series mostly up to 26 µM; activity change, negative = cytotoxicity: at the top concentration
row,SMILES,"activity change, negative = cytotoxicity"
1,Cn1nnnc1Sc1ncnc2scc(-c3ccccc3C(F)(F)F)c12,-9.93% (inactive)
2,CCC(=O)N(C)C[C@H]1Oc2cc(C#CCC(C)C)ccc2S(=O)(=O)N([C@H](C)CO)C[C@@H]1C,-13.4% (inactive)
3,O=C(Nc1ccc(N2CCOCC2)c(S(=O)(=O)Nc2ccccc2Cl)c1)c1ccc(F)cc1,-9.15% (inactive)
4,COc1ccc2[nH]c3c(c2c1)CCN1C(=O)N([C@@H](C)C(=O)NCc2ccc(C)cc2)C(=O)[C@]31C,3.42% (inactive)
5,Cc1ccc(S(=O)(=O)N(C)C[C@H]2Oc3cc(Br)ccc3S(=O)(=O)N([C@H](C)CO)C[C@H]2C)cc1,-7.63% (inactive)
6,COCC(=O)N[C@@H]1CC[C@@H](CC(=O)NCc2ccccc2OC)O[C@@H]1CO,-8.04% (inactive)
7,C[C@H](CO)N1C[C@H](C)[C@H](CN(C)C(=O)Nc2ccccc2)OCCCC[C@H](C)Oc2ccc(NC(=O)CCC(F)(F)F)cc2C1=O,5.48% (inactive)
8,C[C@H](CO)N1C[C@H](C)[C@H](CN(C)C(=O)Nc2ccccc2)OCCCC[C@H](C)Oc2ccc(NC(=O)Nc3ccccc3)cc2C1=O,-10.4% (inactive)
9,C[C@H](CO)N1C[C@H](C)[C@H](CN(C)C(=O)CN2CCOCC2)Oc2ncc(C#CCN(C)C)cc2C1=O,15.8% (inactive)
10,C[C@H](CO)N1C[C@H](C)[C@H](CN(C)C(=O)Nc2ccc3c(c2)OCO3)OCCCC[C@H](C)Oc2ccc(NC(=O)C3CCCCC3)cc2C1=O,31.6% (inactive)
11,C[C@H](CO)N1C[C@H](C)[C@H](CN(C)C(=O)Nc2ccccc2)OCCCC[C@H](C)Oc2ccc(NC(=O)C3CCCCC3)cc2C1=O,9.79% (inactive)
12,C[C@H](CO)N1C[C@H](C)[C@@H](CN(C)C(=O)Nc2ccc3c(c2)OCO3)Oc2c(cccc2N(C)C)C1=O,0.337% (inactive)
13,C[C@@H]1CN([C@@H](C)CO)S(=O)(=O)c2ccc(C3=CCCC3)cc2O[C@H]1CN(C)C(=O)c1ccccc1,-18.8% (inactive)
14,O=C(Nc1ccc(-c2nc3cccnc3s2)cc1)C1CCCO1 (stereo not drawn),-1.84% (inactive)
15,O=C(COC(=O)c1ccccc1C(=O)c1ccc(Cl)c([N+](=O)[O-])c1)NC1CC1,-22% (inactive)
16,CCOc1ccc(-n2cc(-c3ccccc3)c3c(N4CCOCC4)ncnc32)cc1,-0.305% (inactive)
17,CCc1cc(-c2ccc3c(c2)COc2c4ccccc4nn2-3)on1,-3.23% (inactive)
18,CC(=O)N1CCc2cc(S(=O)(=O)C(C)CC(=O)NCc3ccco3)ccc21 (stereo not drawn),-0.864% (inactive)
19,C[C@H](CO)N1C[C@H](C)[C@H](CN(C)C(=O)Nc2cccc3ccccc23)OCCCC[C@H](C)Oc2ccc(NC(=O)C3CCCCC3)cc2C1=O,0.712% (inactive)

row,SMILES,"activity change, negative = cytotoxicity"
1,O=c1cc(-c2c(F)c(F)c(F)c(F)c2F)oc2ccccc12,11.6% (inactive)
2,Cc1ccc(S(=O)(=O)N(C)C[C@H]2Oc3c(cccc3N(C)C)C(=O)N([C@@H](C)CO)C[C@@H]2C)cc1,9.89% (inactive)
3,Cc1ccc(-n2[nH]c(=O)c(-c3ccccn3)c2C)cc1,-8.38% (inactive)
4,Cc1cccc(-c2ccc([C@H]3[C@@H](CO)N4CCCCN(C(=O)c5ccc6c(c5)OCO6)C[C@@H]34)cc2)c1,-30.7% (inactive)
5,CC[C@H](CO)Oc1cc(NCc2ccc(Cl)c(Cl)c2)c2ncn(C(C)C)c2c1,-4.28% (inactive)
6,Cc1ccnc(NC(=O)CCC(=O)c2cccs2)c1,-2.27% (inactive)
7,NCC[C@H]1CC[C@H](NS(=O)(=O)Cc2ccccc2)[C@@H](CO)O1,6.35% (inactive)
8,COc1ccc(NC(=O)N(C)C[C@@H]2OCCCC[C@H](C)Oc3ccc(NC(=O)C4CCCCC4)cc3C(=O)N([C@H](C)CO)C[C@@H]2C)cc1,-2.67% (inactive)
9,C[C@H](CO)N1C[C@H](C)[C@H](CN(C)C(=O)Nc2ccc(F)cc2)OCCCC[C@H](C)Oc2ccc(NC(=O)Nc3ccc(F)cc3)cc2C1=O,-34.2% [at 23.5 µM] (inactive)
10,C[C@H]1CCCCO[C@@H](CN(C)C(=O)Nc2ccccc2)[C@@H](C)CN([C@@H](C)CO)C(=O)c2cc(NC(=O)NC3CCCCC3)ccc2O1,23.7% (inactive)
11,COc1ccc(-c2cc(-c3ccccc3)no2)cc1,-0.409% (inactive)
12,C[C@H](CO)N1C[C@H](C)[C@H](CN(C)C(=O)Nc2ccc(C(F)(F)F)cc2)OCCCC[C@H](C)Oc2ccc(NC(=O)CCC(F)(F)F)cc2C1=O,-13.6% (inactive)
13,Cc1ccc(-n2cc(CN(C)Cc3nccn3C)c(-c3cccc(C)c3)n2)cc1,-9.03% (inactive)
14,O=C(Nc1ccc(Cl)cc1)Nc1cccc(C(=O)O)c1,5.5% (inactive)
15,Cn1nnnc1SCC(=O)N1CCN(C(=O)c2ccco2)CC1,5.76% (inactive)
16,O=C(Nc1ccc(N2CCOCC2)cc1)c1cnccn1,-1.59% (inactive)
17,COc1ccc(-c2cc(-c3nnc(COC(=O)C4CC4)o3)c3ccccc3n2)cc1OC,76% (inactive)
18,C[C@H](CO)N1C[C@H](C)[C@H](CN(C)S(=O)(=O)c2ccc(C(F)(F)F)cc2)OCc2ccccc2-c2c(n(C)c3ccccc23)C1=O,-43% (inactive)
19,C[C@H]1CCCCO[C@@H](CN(C)C(=O)Nc2ccc3c(c2)OCO3)[C@@H](C)CN([C@@H](C)CO)C(=O)c2cc(NC(=O)NC3CCCCC3)ccc2O1,-26.4% [at 23.5 µM] (inactive)

# — PubChem BioAssay
